# Only a sample is shown.
# aSyn 5UTR act: Activators via SNCA 5'UTR binding, MLPCN; AID 1814, 2009; alpha-synuclein 5'UTR reporter, activators screen; actives 7.1% (n = 300,000); activity score, % (tested at 7.5 µM), hits read low; in the data active = activity score below about -60%
# Numbers without * were called inactive.
SMILES,aSyn 5UTR act
CC1CCC(NC(=O)c2cccc(S(=O)(=O)N3CCN(c4ccc(F)cc4)CC3)c2)CC1 (stereo not drawn),-72*
Cc1cc(CN(C)C(=O)c2cc(COc3ccc(F)cc3Cl)on2)n[nH]1,-75*
COc1cc(C(=O)Nc2ccc3c(c2)OCCO3)ccc1OC(F)F,-153*
Cc1ccccc1OCc1nc2ccccc2[nH]1,-138*
O=C(/C=C/c1ccco1)Nc1ccc2nn(-c3ccccc3)nc2c1,-209*
Cc1cc(OCc2cc(C(=O)N(C)Cc3ccccn3)no2)cc(C)c1Cl,-77*
CCCCN=C(C)c1c(O)c2ccccc2oc1=O,-159*
O=C(OCC(=O)c1c[nH]c2ccccc12)c1ccc(Br)o1,-130*
COc1ccc2nc(NC(=O)C3COc4ccccc4O3)sc2c1 (stereo not drawn),-80*
COc1ccc(/C=N/Nc2ccc([N+](=O)[O-])cc2)cc1O,-298*
O=[N+]([O-])c1ccccc1NCCOc1ccccc1,-227*
c1ccc(-c2nnc(CN3CCCCC3)o2)cc1,-74*
CCc1nnc(NC(=O)C2Cc3ccccc3CN2S(=O)(=O)c2ccc(C)cc2)s1 (stereo not drawn),-81*
COc1ccc(/C=C/C(=O)c2ccccc2O)cc1,-233*
Cc1[nH]c2ccccc2c1C(=O)/C=C/c1ccccc1Cl,-453*
Cc1ccc(N2C(=O)c3ccc(N)cc3C2=O)cc1,-182*
O=c1nc2c(O)cccn2c2c1c(=O)[nH]c1ccccc12,-66*
O=C(COC(=O)c1cccs1)c1ccc2c(c1)OCCO2,-176*
CCOC(=O)c1cc2c(s1)-c1ccccc1CC2,-97*
COCCNc1c(-c2cc3ccc(C)c(C)c3[nH]c2=O)nc2ccccn12,-153*
O=c1cc(-c2ccccc2)[nH]c2ccccc12,68
COc1ccc(NC(=O)/C=C/c2ccc(F)cc2)cn1,-114*
CN(CC(=O)N1CCc2ccccc21)S(=O)(=O)c1cccs1,-130*
Clc1ccc2nc(N3CCN(c4ccccc4)CC3)sc2c1,-109*
CC(=O)c1c(C)[nH]c(C(=O)Nc2ccc3c(c2)OCCO3)c1C,-144*
SMILES,aSyn 5UTR act
C=CCn1cc(/C=N/Nc2nc3ccccc3[nH]2)c2ccccc21,-195*
CCOC(=O)N/N=C/C=C/c1ccccc1,-105*
O=C(Cn1cnc2ccccc2c1=O)c1ccccc1,-80*
CCOc1ccc(Nc2ncnc3c2nnn3Cc2ccccc2)cc1,-79*
CCOC(=O)CNC(=O)CSc1nnc(NC(=O)c2ccc(C)cc2)s1,74
Cc1ccc(OCC(=O)c2ccc3c(c2)CCCC3)cc1C,-84*
COc1ccc(-c2ncc(CN3CCN(CCC(C)C)C(CCO)C3)cn2)cc1 (stereo not drawn),-111*
COc1ccc(C(=O)Nc2ccc3[nH]ccc3c2)cc1,66
Cc1cccc(-c2noc(Cc3ccccc3)n2)c1,-169*
Cc1ccc(-c2nc3sc4c(c3c(=O)n2N)CCCC4)cc1,-107*
CC1CCc2sc(C(=O)NC(C)C3CCCO3)cc2C1 (stereo not drawn),-96*
COc1ccc(OCc2cc(C(=O)N(C)C(C)c3ccon3)no2)c(Cl)c1 (stereo not drawn),-115*
ClC1(Cl)CC1CSc1nnc(-c2ccncc2)o1 (stereo not drawn),-66*
O=C(Nc1ccn(Cc2ccc(Cl)cc2)n1)c1ccccc1,-149*
COc1n[nH]c(C(=O)Nc2nc3ccccc3s2)c1[N+](=O)[O-],-79*
Cc1cc2oc(C(=O)Nc3nonc3C)c(C)c2cc1C,-175*
N#C/C(=C\c1ccncc1)c1nc2ccccc2[nH]1,-77*
Cn1c(/C=N/Nc2nc3ccccc3[nH]2)nc2ccccc21,-188*
O=C(Nc1nnc(C2CC2)s1)c1cc(-c2ccccc2)nn1-c1ccccc1,-95*
O=C(CSc1ncnc2sc3c(c12)CCCC3)c1ccccc1,-77*
CCOc1ccc(-c2nnc(-c3ccncc3)o2)cc1,-63*
Cc1ccc(-c2nc(NCC3CCCO3)sc2C)cc1 (stereo not drawn),-94*
COc1ccc(-c2cc(C(=O)Nc3cc(C)ccc3O)no2)cc1,-132*
COc1ccc2c(c1)Cc1sc(NC(=O)c3cccnc3)nc1-2,-63*
Oc1ccc(-c2nccc(-c3ccccn3)n2)cc1,-188*
SMILES,aSyn 5UTR act
COc1ccc(/C=N/N=C2/SCC(=O)N2Cc2ccccc2)cc1,-170*
CC(=O)Oc1ccc2occ(C(=O)c3cccs3)c2c1,-175*
Cc1[nH]c2ccccc2c1CN1CCc2ccccc2C1,-62*
CCN(CC)c1ccc(/C=N/Nc2nc3ccccc3[nH]2)c(O)c1,84
O=C(Nc1ccc([N+](=O)[O-])cc1)C(=O)Nc1cccc(C(=O)O)c1,102
CC(C)c1ccc(Nc2nnc(SCC(=O)Nc3ncc(S(=O)(=O)c4ccc([N+](=O)[O-])cc4)s3)s2)cc1,-66*
Cn1c(COc2ccccc2Br)nc2ccccc21,-145*
NS(=O)(=O)c1ccc(N/N=C/c2cn(-c3ccccc3)nc2-c2ccccc2)c([N+](=O)[O-])c1,-121*
Cc1ccc(NC(=S)Nc2cc(C)on2)cc1,-71*
CN(C)c1ccc(C2NC(=O)c3ccccc3N2)cc1 (stereo not drawn),-131*
O=C(OCc1ccccc1)c1cccc(-c2nnn(Cc3ccccc3)n2)c1,-91*
CN(C)CCNC(=O)C(=O)Nc1ccc2c(c1)N(S(=O)(=O)c1cccs1)CCC2,-63*
CCOC(=O)c1c(C)nc2c3ccccc3ccn12,-91*
Nn1c(Nc2ccccc2)nc2ccccc21,-100*
O=C(NCc1cccnc1)c1c[nH]c2cc3c(cc2c1=O)OCCO3,-123*
CC1(C)Cc2nc3nc(SCC(=O)Nc4ccccc4)nc(N)c3cc2CO1,-68*
Cc1ccc(CNc2nc(Cl)c(C#N)s2)cc1,-146*
CC(C)c1ccc(/C=N/NC(=O)c2cccc(Cl)c2)cc1,-238*
COc1cccc(COc2ccc3c(C)c(Cc4ccccc4)c(=O)oc3c2)c1,-67*
COc1ccccc1Nc1nc(NCC(C)C)nc(N)c1[N+](=O)[O-],77
CCOc1cccc(OCCOc2ccccc2[N+](=O)[O-])c1,-110*
CCOC(=O)N1N=C(c2ccccc2)CC1(O)C(F)(F)F (stereo not drawn),-75*
Cc1ccnc(Nc2nc(-c3c(C)nc4sccn34)cs2)c1,-103*
O=C(CCCc1ccccc1)Nc1cccc([N+](=O)[O-])c1,-161*
Clc1cc2nc(-c3cccnc3Cl)[nH]c2cc1Cl,-229*
SMILES,aSyn 5UTR act
O=C(/C=C/NCc1cccnc1)c1ccc(Br)cc1,-66*
COC(=O)c1c(NC(=O)c2ccc([N+](=O)[O-])o2)sc2c1CCN(C(C)C)C2,105
COC(=O)c1c(NC(=O)c2ccccc2[N+](=O)[O-])sc2c1CC(C)(C)NC2(C)C,-70*
N/C(=N\OC(=O)CSc1ccccc1)c1ccncc1,-91*
COc1cccc(C(NC(C)=O)c2ccc3cccnc3c2O)c1 (stereo not drawn),72
CC(C)(C)NC(=S)NNC(=O)c1cccc(Br)c1,-121*
O=C(c1cc(-c2ccccc2O)on1)N1CCOCC1,-115*
Clc1ccc(-c2nnc(-c3ccccc3Cl)o2)cc1,-82*
O=C(Nc1ccc2c(c1)CCC2)c1ccccc1Br,-129*
N/C(=N\OC(=O)c1ccco1)c1cccc(Br)c1,-249*
CC(C)Oc1ccc(C(=O)NCc2cccs2)cc1,-85*
CSc1cccc(NC(=O)c2sc3nc4n(c(=O)c3c2C)CCC4)c1,-131*
O=c1c(-c2cc3ccccc3o2)[n+]([O-])c2ccccc2n1OCc1ccccn1,-174*
COc1ccccc1-c1nnc2sc(-c3ccc(N(C)C)cc3)nn12,99
CCOc1cc(/C=N\NC(N)=O)cc(Br)c1OC(C)C,62
CC(=O)NC(=S)Nc1ccc(-c2nc3ccc(C)cc3s2)cc1,-272*
O=C(Nc1ccccc1)c1ccc(-c2ccc(F)cc2)s1,-206*
Cc1ccsc1/C=N/Nc1cccc(C(=O)O)c1,105

# Screening data from PubChem.
